IP6K1 inhibitor: IP6K1 kinase inhibition; Q92551; IP6K1 kinase, ADP-Glo luminescence, 2 h; hits give low values; activity change, % (series mostly up to about 58 µM); 140,000 tested, 0.81% active; in the data active = activity change below about -25%
Target sequence (Q92551 whole entry, looked up): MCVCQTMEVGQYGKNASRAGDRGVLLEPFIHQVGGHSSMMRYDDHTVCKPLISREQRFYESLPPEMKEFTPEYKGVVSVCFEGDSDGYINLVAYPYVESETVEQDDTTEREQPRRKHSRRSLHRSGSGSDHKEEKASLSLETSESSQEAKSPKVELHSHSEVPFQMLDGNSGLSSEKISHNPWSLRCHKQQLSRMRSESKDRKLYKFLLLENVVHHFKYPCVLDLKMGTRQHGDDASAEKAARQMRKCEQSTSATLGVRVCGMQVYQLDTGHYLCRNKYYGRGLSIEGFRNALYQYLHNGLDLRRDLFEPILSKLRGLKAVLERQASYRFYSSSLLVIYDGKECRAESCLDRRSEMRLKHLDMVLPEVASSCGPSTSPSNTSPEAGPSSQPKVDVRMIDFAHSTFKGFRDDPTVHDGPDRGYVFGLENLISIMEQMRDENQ
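ADP-Glo luminescence measures ADP made by human IP6K1 during a 2 h RT reaction with ATP/IP6 (mix at 1.3 mM/130 uM); top library doses 57.5 and 19.1 uM final.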
KDM5B inh: KDM5B demethylase inhibition. Q9UGL1. KDM5B demethylase, FDH-coupled NADH fluorescence (FDH is formaldehyde dehydrogenase). Potency, µM (series often up to 57.7 µM), hits mostly inhibitors. 220,000 tested, 2.6% active. AID 1347165; active = well fitted inhibition curve with a large enough effect; inconclusive = small, poorly fitted or top-dose-only effect; inactive = no such curve, though single readings can be large or run the other way; note: nearly all actives have a fitted effect of over 70% in size
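qHTS format, multiple compound concentrations. Buffer 50 mM HEPES pH 7.5/0.01% Tween-20; 200 nM KDM5BΔAP final; 10 min compound preincubation; substrate-mix levels 12.5 µM peptide, 25 µM α-KG, 0.25 mM NAD⁺; 30 min RT; ΔRFU.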
Large screens that a line does not name were inactive. The list is not random: actives were taken first. Their share in the collection is about 2.7%.

COC(=O)[C@@H]1Cc2nc[nH]c2CN1Cc1ccc([N+](=O)[O-])cc1	KDM5B inh 28µM
COC(=O)c1cccc(CNC(=O)c2ccccc2C(=O)O)c1	none (no result: IP6K1 inhibitor)
O=Cc1cccc(-c2ccc(C(=O)O)o2)c1	KDM5B inh 126µM
CCCc1noc(-c2cccn3c(CNC(=O)Cc4ccccc4OC)nnc23)n1	none
COCC1CN(C(C)=O)CC12CCN(C(=O)c1cc3ccccc3[nH]1)CC2 (stereo unspecified)	none
CN1CCOc2c(C(=O)NCc3cnn(C)c3)cc(-c3ccccc3O)cc21	KDM5B inh 28µM
COc1ccc(N2CCN(C(=O)c3cc(NC(C)=O)cc4nc(C)ccc34)CC2)cc1	KDM5B inh inconclusive
CC(C)c1ccc(NC(=O)CSc2nc3ncccc3[nH]2)cc1	none (no result: IP6K1 inhibitor)
Cc1ccc(NC(=O)c2ccc(Cn3ccn4nc5c(c4c3=O)CCCC5)cc2)cc1	KDM5B inh inconclusive
CCc1ccc(NC(=O)Nc2c(NC3CCCCC3)c3ccccc3oc2=O)cc1	none (no result: IP6K1 inhibitor)
COc1cc(CNC(=O)N2CCN(Cc3ccc(Br)s3)CC2)ccc1OC(F)F	none (no result: IP6K1 inhibitor)
O=C1NCC2(CCN(c3nccc(CCC(F)(F)F)n3)CC2)O1	KDM5B inh 20µM
CCC(C)NC(=O)c1c(C)nc2cnccn12 (stereo unspecified)	none (no result: KDM5B inh)
COc1cccc(CC(=O)NCc2nnc3cc(-c4nc(C5CC5)no4)ccn23)c1	KDM5B inh inconclusive
Cc1noc(C)c1-c1cc2c(cc(C)n2CCN(C)C)c(-c2ccccc2)n1	KDM5B inh 32µM
Cc1ccc(-c2cc3c(=O)n(CCNC(=O)c4nn(C)c5ccccc45)ccn3n2)cc1C	KDM5B inh 22µM
O=C(NCC1COCCO1)c1ccc(CN2CCC(N3CCCC3)CC2)[nH]c1=O (stereo unspecified)	KDM5B inh 28µM
CC(C)NC(=O)N[C@H]1C[C@H]2C(=O)NC[C@@H](CCC(=O)N3CCN(c4ccccn4)CC3)N2C1	KDM5B inh 25µM
COc1ccc(-c2cc3c(=O)n(CCNC(=O)c4ccccn4)ccn3n2)cc1	KDM5B inh inconclusive
O=C(N[C@H]1CCN2C(=O)N(c3cccc4nsnc34)C(=O)[C@@H]2C1)c1ccnc(Cl)c1	KDM5B inh 28µM
CCC(=O)NCCNC(=O)c1cc(-c2ccccc2)nc2ccccc12	none (no result: IP6K1 inhibitor)
CCCc1ccc(S(=O)(=O)Nc2cc(C(=O)N(C)CC(=O)NC)ccc2N2CCNCC2)cc1	none (no result: IP6K1 inhibitor)
COc1ccc(NC(=O)c2ccc3nc(-c4ccccn4)oc3c2)cc1	none (no result: KDM5B inh)
COc1ccccc1-c1nc(C(=O)NCc2cccs2)n2ccccc12	KDM5B inh inconclusive
O=C(NCC(=O)N1CCc2ccccc21)NCc1ccccc1	none (no result: IP6K1 inhibitor)
Cc1cn2nc(C(=O)NCCc3ccccc3)cc2c(N2CCCC2)n1	none
COc1ccccc1-c1[nH]nc2ncc(C(=O)NCc3ccccc3)nc12	KDM5B inh 32µM
Cn1cc(CN2CCNc3cnc(-c4ccccc4)cc3C2)cn1	KDM5B inh 28µM
CC(C)Cn1c(=O)c(C(=O)NCCc2ccccc2)nc2cccnc21	none (no result: KDM5B inh)
COc1ncccc1-c1nc(-c2c(C)noc2C)cc2c1cc(C)n2C	none
O=C(NC1CCCc2c1[nH]c1ccccc21)c1ccccc1 (stereo unspecified)	KDM5B inh inconclusive
CN(Cc1cccs1)C(=O)CCc1ccccc1	none (no result: IP6K1 inhibitor)
O=C(N[C@H]1CCN2C(=O)N(c3cccc(C(F)(F)F)c3)C(=O)[C@@H]2C1)c1ccncc1	none
Cc1ccc2c(n1)OC(Cn1cccc1)CN(CCC1=CCCCC1)C2=O (stereo unspecified)	none (no result: KDM5B inh)
COc1ccccc1-c1ncc2c(n1)OCCN(c1cccc(C(F)(F)F)c1)C2=O	KDM5B inh 32µM
CCn1cc2nc(SCC(=O)N3CCCC3)n(Cc3ccc(C)cc3)c(=O)c2n1	none (no result: IP6K1 inhibitor)
COc1ccc(CCc2nc3nccc(-c4ccc(F)cc4OC)n3n2)cc1	KDM5B inh inconclusive
CSCC(=O)N[C@H]1CCN2C(=O)c3cc(-c4ccccc4)ccc3NC(=O)[C@H]12	none
CCOP(=O)(OCC)c1nc(-c2ccc(C)cc2)oc1NCc1cccnc1	none (no result: IP6K1 inhibitor)
CC(NC(=O)c1ccc2c(c1)C(=O)c1ccccc1-2)C1CC2CCC1C2 (stereo unspecified)	none (no result: IP6K1 inhibitor)
N#Cc1cccc(-c2n[nH]c3c2CC(=O)N(Cc2ccccn2)C3)c1	KDM5B inh 35µM
O=C(Cc1ccc(F)cc1)NCc1nnc2cc(-c3nc(C4CC4)no3)ccn12	KDM5B inh 28µM
C#CCNC(=O)c1nc(C(C)(C)C)c2cnccn12	KDM5B inh 50µM
O=C(N[C@H]1C[C@H]2C(=O)NC[C@@H](CCC(=O)N3CCN(c4ccccn4)CC3)N2C1)C1CC1	KDM5B inh 32µM
O=C(O)C(O)c1ccc(F)cc1 (stereo unspecified)	none (no result: IP6K1 inhibitor)
O=C(C1CCCN(c2nc3ncccc3o2)C1)N1CCN(c2ncccn2)CC1 (stereo unspecified)	KDM5B inh 25µM
CN(c1ccccc1)c1ccc2nnc(-c3cc(C(=O)NCC4CCCO4)ccn3)n2n1 (stereo unspecified)	none
O=C(O)CSc1ccc(C(=O)/C=C/c2ccc3c(c2)OCCO3)cc1F	none (no result: IP6K1 inhibitor)
CN(C)c1ccc(-c2nnnn2[C@H]2CO[C@H]3[C@@H]2OC[C@H]3OCc2ccccc2)cc1	KDM5B inh 31.6µM
Cc1cc(NC(=O)CSc2nnc3c(Cl)cc(C(F)(F)F)cn23)no1	none (no result: IP6K1 inhibitor)
COc1ccc(Cl)cc1-c1ccc2c(c1)C(=O)N1CCN(C(=O)CN)C[C@H]1C(=O)N2	KDM5B inh 35µM
COc1ccc(-c2csc(-c3nc(-c4ccc(C)cc4C)cs3)n2)cc1	none (no result: IP6K1 inhibitor)
COc1ccc(-c2cc3ccc(OCC(=O)NCCN(C)C)cc3oc2=O)cc1OC	none (no result: IP6K1 inhibitor)
CCCN1CCN(c2nc3c(c(=O)[nH]c(=O)n3C)n2Cc2ccccc2C)CC1	none (no result: IP6K1 inhibitor)
COC(=O)c1ccc2c(=O)[nH]c(CSc3nnc(-c4ccncc4)n3Cc3ccccc3)nc2c1	none (no result: IP6K1 inhibitor)
COc1cccc([C@H]2CN(C(=O)c3c(C)nn4c(C)cc(C)nc34)C[C@@H]2N)c1	KDM5B inh 28µM
CCOc1ccccc1-c1noc(-c2nnn3c2COC(c2cccc(OC)c2)C3)n1 (stereo unspecified)	none
COc1cncc(Nc2ncc(-c3cccnc3)c3c2OCC3)c1	none
CCN1CC(C(=O)N2CCN(CCOc3ccccc3)CC2)CC1=O (stereo unspecified)	KDM5B inh 25µM
CCN(CC)c1nc2ccccc2nc1C(=O)Nc1cccc(OC)c1	none (no result: IP6K1 inhibitor)
CC(C)Oc1ccc(CNC(=O)c2ccc(Cn3ccn4nc5c(c4c3=O)CCCC5)cc2)cc1	KDM5B inh 25µM

Screening data: PubChem BioAssay, National Center for Advancing Translational Sciences (NCATS)
